# Reference: the supplement of paper PMC8728848
# This is one part of a sample in which the strongest signals are shown more often than they occur.
# B1: SAOUHSC 00176 (Staphylococcus aureus) (protein)
# chain: MSKILKCITLAVVMLLIVTACGPNRSKEDIDKALNKDNSKDKPNQLTMWVDGDKQMAFYKKITDQYTKKTGIKVKLVNIGQNDQLENISLDAPAGKGPDIFFLAHDNTGSAYLQGLAAEIKLSKDELKGFNKQALKAMNYDNKQLALPAIVETTALFYNKKLVKNAPQTLEEVEANAAKLTDSKKKQYGMLFDAKNFYFNYPFLFGNDDYIFKKNGSEYDIHQLGLNSKHVVKNAERLQKWYDKGYLPKAATHDVMIGLFKEGKVGQFVTGPWNINEYQETFGKDLGVTTLPTDGGKPMKPFLGVRGWYLSEYSKHKYWAKDLMLYITSKDTLQKYTDEMSEITGRVDVKSSNPNLKVFEKQARHAEPMPNIPEMRQVWEPMGNASIFISNGKNPKQALDEATNDITQNIKILHPSQNDKKGD
# Columns and labels:
# Experiment in all cases: glycan array binding signal (z-score within array); higher = stronger binding
# Details in all cases: glycan notation: IUPAC condensed, linker removed
# [1] = target: Fuc(a1-2)Gal(b1-4)GlcNAc(b1-2)Man(a1-3)[Fuc(a1-2)Gal(b1-4)GlcNAc(b1-2)Man(a1-6)]Man(b1-4)GlcNAc(b1-4)[Fuc(a1-6)]GlcNAc
# Procedure, shortened: (§1)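 Arrays were curated from the Consortium for Functional Glycomics database, 3228 in total, and kept only where the protein sequence was available. Binding is expressed as a within-array Z-score. This score was averaged across arrays of the same protein sequence at different concentrations or buffers and across linkers, and negative values can be read as non-binding.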
# [2] = target: Fuc(a1-2)Gal(b1-4)[Fuc(a1-3)]GlcNAc(b1-2)[Fuc(a1-2)Gal(b1-4)[Fuc(a1-3)]GlcNAc(b1-4)]Man(a1-3)[Fuc(a1-2)Gal(b1-4)[Fuc(a1-3)]GlcNAc(b1-2)Man(a1-6)]Man(b1-4)GlcNAc(b1-4)GlcNAc
# Procedure, shortened: as §1
# [3] = target: Fuc(a1-3)[Gal3S(b1-4)]GlcNAc
# Procedure, shortened: as §1
# [4] = target: Fuc(a1-3)[Gal3S(b1-4)]GlcNAc6S
# Procedure, shortened: as §1
# [5] = target: Fuc(a1-3)[GalNAc(b1-4)]GlcNAc
# Procedure, shortened: as §1
# Gal(a1-3)Gal(b1-3)GlcNAc = target: Gal(a1-3)Gal(b1-3)GlcNAc
# Procedure, shortened: as §1
# [6] = target: Gal(a1-3)Gal(b1-3)GlcNAc(b1-2)Man(a1-3)[Gal(a1-3)Gal(b1-3)GlcNAc(b1-2)Man(a1-6)]Man(b1-4)GlcNAc(b1-4)GlcNAc
# Procedure, shortened: as §1
# [7] = target: Gal(a1-3)Gal(b1-3)GlcNAc(b1-3)GalNAc
# Procedure, shortened: as §1
# Gal(a1-4)GlcNAc = target: Gal(a1-4)GlcNAc
# Procedure, shortened: as §1
# Gal(b1-2)Gal = target: Gal(b1-2)Gal
# Procedure, shortened: as §1
# [8] = target: Gal(b1-3)GlcNAc(a1-6)Gal(b1-4)GlcNAc
# Procedure, shortened: as §1
# [9] = target: Gal(b1-3)GlcNAc(b1-2)Man(a1-3)[Gal(b1-3)GlcNAc(b1-2)Man(a1-6)]Man(b1-4)GlcNAc(b1-4)GlcNAc
# Procedure, shortened: as §1
# [10] = target: Gal(b1-3)GlcNAc(b1-3)Gal(b1-4)GlcNAc(b1-2)Man(a1-3)[Gal(b1-3)GlcNAc(b1-3)Gal(b1-4)GlcNAc(b1-2)Man(a1-6)]Man(b1-4)GlcNAc(b1-4)GlcNAc
# Procedure, shortened: as §1
# [11] = target: Gal(b1-3)GlcNAc(b1-3)GalNAc
# Procedure, shortened: as §1
# [12] = target: Gal(b1-4)GlcNAc(b1-2)Man(a1-3)Man(b1-4)GlcNAc(b1-4)GlcNAc
# Procedure, shortened: as §1
# [13] = target: Gal(b1-4)GlcNAc(b1-2)Man(a1-3)[Man(a1-6)]Man(b1-4)GlcNAc(b1-4)GlcNAc
# Procedure, shortened: as §1
# [14] = target: Gal(b1-4)GlcNAc(b1-2)[Gal(b1-4)GlcNAc(b1-4)]Man(a1-3)[GlcNAc(b1-4)][Gal(b1-4)GlcNAc(b1-2)Man(a1-6)]Man(b1-4)GlcNAc(b1-4)GlcNAc
# Procedure, shortened: as §1
# [15] = target: Gal(b1-4)GlcNAc(b1-3)Gal(b1-4)GlcNAc(b1-2)Man(a1-3)[Gal(b1-4)GlcNAc(b1-3)Gal(b1-4)GlcNAc(b1-2)Man(a1-6)]Man(b1-4)GlcNAc(b1-4)GlcNAc
# Procedure, shortened: as §1
# [16] = target: Gal(b1-4)GlcNAc(b1-3)Gal(b1-4)GlcNAc(b1-2)[Gal(b1-4)GlcNAc(b1-3)Gal(b1-4)GlcNAc(b1-6)]Man(a1-6)[Gal(b1-4)GlcNAc(b1-3)Gal(b1-4)GlcNAc(b1-2)Man(a1-3)]Man(b1-4)GlcNAc(b1-4)GlcNAc
# Procedure, shortened: as §1
# [17] = target: GalNAc(a1-3)GalNAc(b1-3)Gal(a1-4)Gal(b1-4)GlcNAc
# Procedure, shortened: as §1
# GalNAc(b1-4)Gal(b1-4)Glc = target: GalNAc(b1-4)Gal(b1-4)Glc
# Procedure, shortened: as §1
# [18] = target: GalNAc(b1-4)GlcNAc(b1-3)GalNAc(b1-4)GlcNAc
# Procedure, shortened: as §1
# GalNAc(b1-4)GlcNAc6S = target: GalNAc(b1-4)GlcNAc6S
# Procedure, shortened: as §1
# GalNAc3S(b1-4)GlcNAc3S = target: GalNAc3S(b1-4)GlcNAc3S
# Procedure, shortened: as §1
# Glc(a1-4)Glc = target: Glc(a1-4)Glc
# Procedure, shortened: as §1
# [19] = target: Glc(a1-4)Glc(a1-4)Glc(a1-4)Glc
# Procedure, shortened: as §1
# [20] = target: GlcNAc(b1-3)Gal(b1-3)GalNAc
# Procedure, shortened: as §1
binder,measurement,setting,value
B1,glycan array binding signal (z-score),[1],0.688
same,glycan array binding signal (z-score),[2],0.546
same,glycan array binding signal (z-score),[3],-0.097
same,glycan array binding signal (z-score),[4],-0.175
same,glycan array binding signal (z-score),[5],-0.119
same,glycan array binding signal (z-score),Gal(a1-3)Gal(b1-3)GlcNAc,-0.106
same,glycan array binding signal (z-score),[6],0.584
same,glycan array binding signal (z-score),[7],-0.107
same,glycan array binding signal (z-score),Gal(a1-4)GlcNAc,-0.034
same,glycan array binding signal (z-score),Gal(b1-2)Gal,-0.068
same,glycan array binding signal (z-score),[8],-0.122
same,glycan array binding signal (z-score),[9],1.06
same,glycan array binding signal (z-score),[10],-0.007
same,glycan array binding signal (z-score),[11],-0.105
same,glycan array binding signal (z-score),[12],-0.068
same,glycan array binding signal (z-score),[13],1.03
same,glycan array binding signal (z-score),[14],0
same,glycan array binding signal (z-score),[15],0.017
same,glycan array binding signal (z-score),[16],0.619
same,glycan array binding signal (z-score),[17],-0.027
same,glycan array binding signal (z-score),GalNAc(b1-4)Gal(b1-4)Glc,0.067
same,glycan array binding signal (z-score),[18],-0.092
same,glycan array binding signal (z-score),GalNAc(b1-4)GlcNAc6S,-0.057
same,glycan array binding signal (z-score),GalNAc3S(b1-4)GlcNAc3S,-0.084
same,glycan array binding signal (z-score),Glc(a1-4)Glc,4.5
same,glycan array binding signal (z-score),[19],23.6
same,glycan array binding signal (z-score),[20],-0.061
